# Where “and” joins values, the source holds several entries; their conditions need not be identical. Identical values can stand only once. The campaign covered roughly 72,000 compounds. About 1,600 (2.2%) were called active. Calls follow the shape of the dose curve; as a rule, active = well fitted inhibition curve with a large enough effect; inconclusive = small, poorly fitted or top-dose-only effect; inactive = flat fitted curve, though single readings scatter. What follows is part of a selection rich in actives, with near analogues and random picks from the rest.
# Molecular target: Luciferin 4-monooxygenase (Photinus pyralis) (UniProt P08659)
# Assay: qHTS Assay for Inhibitors of Firefly Luciferase; also: nearly all actives have a fitted effect of over 40% in size
# Conditions: purified firefly luciferase, luminescence, 8 min; series mostly up to 57.1 µM; activity change, negative = inhibition: at the top concentration
# Summary of the method: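 Inhibition of light generation by firefly luciferase from ATP and luciferin was profiled with concentration-response curves per sample, ATP held at 10 uM within the enzyme's linear range. Plates were read by luminescence after an 8-minute ambient incubation.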
# % is scaled to controls: 0 for no effect and ±100 for the full control effect; potency is read from the fitted curve at half-maximal effect.
# Luciferin 4-monooxygenase (Photinus pyralis), sequence (P08659 whole entry, looked up): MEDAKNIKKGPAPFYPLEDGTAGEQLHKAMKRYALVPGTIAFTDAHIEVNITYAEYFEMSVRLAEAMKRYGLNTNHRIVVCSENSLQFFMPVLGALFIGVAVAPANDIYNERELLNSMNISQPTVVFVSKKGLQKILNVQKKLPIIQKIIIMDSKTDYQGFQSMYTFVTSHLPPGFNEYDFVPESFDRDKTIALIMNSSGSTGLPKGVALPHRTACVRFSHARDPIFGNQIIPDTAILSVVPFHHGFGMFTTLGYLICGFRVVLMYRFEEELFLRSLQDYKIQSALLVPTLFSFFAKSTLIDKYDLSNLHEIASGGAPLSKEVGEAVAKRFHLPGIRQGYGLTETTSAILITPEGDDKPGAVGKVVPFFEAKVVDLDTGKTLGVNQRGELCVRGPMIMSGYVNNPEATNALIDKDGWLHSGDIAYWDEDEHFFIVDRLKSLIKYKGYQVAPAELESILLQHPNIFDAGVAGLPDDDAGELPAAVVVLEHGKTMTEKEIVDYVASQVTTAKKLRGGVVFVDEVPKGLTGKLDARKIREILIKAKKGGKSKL
Structure (SMILES),"activity change, negative = inhibition",Potency
CN(C)c1ccc(-c2nc(NCCN3CCOCC3)c3ccccc3n2)cc1,-10.7% [at 2.29 µM] (inactive),
CC(NCCO)C(=O)C12CC3CC(CC(C3)C1)C2 (stereo not given),0.832% (inactive),
CCOc1ccc(N=C2SC(C(=O)O)CC(=O)N2C)cc1 (stereo not given),-2.63% (inactive),
COc1cccc2sc(Nc3nc(C)c(C(C)=O)s3)nc12,,5.01 µM (active)
CC(C)(C)c1csc(NC2=NS(=O)(=O)c3ccccc32)n1,,7.94 µM (active)
COc1c(Br)cc2c(C)c(C(=O)N3CCOCC3)oc2c1Br,-0.12% (inactive),
O=C(NCCCNCc1ccccc1)c1ccc(/C=N/O)nc1,2.11% (inactive),
COc1ccc(NC(=O)c2cccc(NC(=O)c3ccco3)c2)c(OC)c1,-17.4% (inactive),
Cc1ccc(C(=O)COc2cccc(NC(=O)c3ccco3)c2)cc1,-18.4% (inactive),
CC(=O)N1CSCC1C(=O)O (stereo not given),4.56% (inactive),
CCOC(=O)c1nnn(-c2nonc2OC)c1-c1ccccc1,1.47% (inactive),
COc1cccc(NS(=O)(=O)c2ccc3[nH]cc(C(=O)NCCCOC(C)C)c(=O)c3c2)c1,1.42% (inactive),
CC(=O)c1nc(N2C(=O)C3CC=C(C)CC3C2=O)sc1C (stereo not given),3.83% (inactive),
COc1ccccc1Nc1ncc(C(C)=O)c(C)n1,-24.1% (inactive),
O=C(Nc1ccc(Cl)cn1)Nc1cccs1,-15.8% (inactive),
CC(C)C(=O)N1CCN(c2nc(-c3ccccc3)c3c(c2C#N)CC(C)(C)OC3)CC1,0.212% [at 25.5 µM] (inactive),
C[N+](C)(C)CCCCCNCC12CC3CC(CC(C3)C1)C2,1.32% (inactive),
Cc1ccnc(NC(=O)c2ccc(NC(=O)c3ccco3)cc2)c1,,25.1 µM (active)
c1c2c(cc3sc(N4CCCCC4)nc13)OCCO2,,1.58 µM (active)
COc1ccc2[nH]c3c(=O)n(Cc4ccco4)cnc3c2c1,-4.13% (inactive),
CCOc1ccc(N2C(=O)CC(N(O)c3ccccc3)C2=O)cc1 (stereo not given),0.494% (inactive),
COc1cccc(OC)c1C(=O)Nc1nnc(C(C)C)s1,2.84% (inactive),
CN(C)CCCNc1c2c(c(C#N)c3nc4ccccc4n13)CCC2,-1.09% (inactive),
COc1ccc(OCc2cccc(C(=O)N3CCCC3)c2)cc1,,25.1 µM (active)
CCC(=O)Oc1cccc(C(=O)Nc2ccc(-c3nnc(-c4ccco4)o3)cc2)c1,-6.47% (inactive),
O=C1C[C@@H](O)[C@@H](O)[C@H]2[C@@H]3C(=O)N(Cc4ccc5c(c4)OCO5)C(=O)[C@@H]3CC[C@H]12,1.52% [at 11.4 µM] (inactive) and -0.708% [at 11.4 µM] (inactive),
O=C(c1ccco1)N1CCC[C@@]2(CCN(Cc3nccs3)C2)C1,2.02% [at 11.4 µM] (inactive),
CCc1nnc(NC(=O)c2cccs2)s1,-7.96% (inactive),

Structure (SMILES),"activity change, negative = inhibition",Potency
CCCOc1ccc(-c2nc(N)n[nH]2)cc1,,15.8 µM (active)
CCOC(=O)C1=C(C)NC(=O)N(C(C)=O)C1c1ccc(Cl)cc1 (stereo not given),1.78% (inactive),
CC(C)(C)NC(=O)c1cc(NC(=O)c2ccco2)cc(NC(=O)c2ccco2)c1,-5.21% (inactive),
CCOc1cc2c(cc1OCC)C(C(=O)O)C(c1ccc(OC)c(O)c1)N(C)C2=O (stereo not given),6.01% (inactive),
CCCC(=O)N(CCc1ccccc1)Cc1nc2ccccc2c(=O)[nH]1,1.75% (inactive),
CN1CCC2(CC1)CCN(S(=O)(=O)c1ccccc1)CC2,1.62% [at 11.4 µM] (inactive),
CCn1c(=N)n(CC(=O)c2cccc(OC)c2)c2ccccc21,-14.7% (inactive),
c1ccc(COc2nsnc2N2CCOCC2)cc1,-12.5% (inactive),
ClC(Cl)(Cl)C(N1CCN(c2ccccc2)CC1)N1CCN(c2ccccc2)CC1,2.2% [at 11.4 µM] (inactive),
COCCNc1ccnc(-c2cccc(NS(C)(=O)=O)c2)n1,0.411% [at 2.29 µM] (inactive),
O=c1c2c(nc3n1CCCCC3)sc1c(O)cccc12,,15.8 µM (active)
Cc1ccnc(N2CCCC(C(=O)Nc3cc(F)ccc3C)C2)n1 (stereo not given),2.9% (inactive),
Cc1ccc(OCC(=O)Nc2ccc(-c3nnc(-c4ccco4)o3)cc2)cc1,0.889% (inactive),
O=C(O)C1CC=CCC1C(=O)NCCc1ccccc1 (stereo not given),-0.736% (inactive),
C/C(=C\C(=O)c1ccccc1)Nc1cccc(O)c1,,7.94 µM (active)
COC(=O)c1cc(Cl)c(NC(=O)c2ccco2)cc1OC,-0.363% (inactive),
CCOc1cc(NC(=O)c2ccco2)c(OCC)cc1NC(=O)COc1ccccc1,-1.31% (inactive),
CC1CCC(NC(=O)c2ccc(N3CCCC3=O)cc2)CC1 (stereo not given),-12.8% (inactive),
O=C(O)C1CCN(c2ncnc3ccc(-c4ccccc4C(F)(F)F)cc23)CC1,0.203% [at 2.29 µM] (inactive),
c1ccc(Nc2nc(-c3ccncc3)cs2)nc1,,7.94 µM (active)
Cc1ccc(C(=O)N2CCCCCC2)cc1Br,-0.659% (inactive),
O=C(Nc1ccc(NC(=O)c2cccs2)cn1)c1ccco1,,5.01 µM (active)
CN1CCN(S(=O)(=O)c2ccc(NC(=O)c3ccco3)cc2)CC1,0.616% (inactive),
COc1ccc(Oc2ncc3nc(-c4ccc(F)cc4)c(=O)n(C)c3n2)cc1,0.178% [at 11.4 µM] (inactive),
O=C(Nc1ccc2c(c1)OCCO2)c1ccncc1,-17.4% (inactive),
Cc1ccc2oc(=O)c3cnn(CC(=O)N4CCCCCC4)c3c2c1,0.564% (inactive),
CCc1cccc(C)c1NC(=O)CSc1nnc(-c2ccco2)n1N,3.08% (inactive),
